Bioassay records (PubChem)
Hits are enriched below; roughly 3.5% of the tested compounds scored in any of these assays.
FBW7 activator = activators of human E3 ligase FBW7. AlphaScreen FBW7–phospho-cyclin E peptide binding, activator screen. normalized activity (activation), % at 26.1 µM. actives 0.13% (n = 650,000). AID 1259310; in the data active = normalized activity above about 1.9%;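 note: purified mutant Fbw7 with reduced substrate affinity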
MITF primary = blocks human microphthalmia-associated transcription factor. AlphaScreen MITF homodimerization, bead proximity signal. actives 0.91% (n = 650,000). O75030. inhibition, % at 2.6 µM; in the data active = inhibition above about 50%
Target sequence (O75030 whole entry, looked up): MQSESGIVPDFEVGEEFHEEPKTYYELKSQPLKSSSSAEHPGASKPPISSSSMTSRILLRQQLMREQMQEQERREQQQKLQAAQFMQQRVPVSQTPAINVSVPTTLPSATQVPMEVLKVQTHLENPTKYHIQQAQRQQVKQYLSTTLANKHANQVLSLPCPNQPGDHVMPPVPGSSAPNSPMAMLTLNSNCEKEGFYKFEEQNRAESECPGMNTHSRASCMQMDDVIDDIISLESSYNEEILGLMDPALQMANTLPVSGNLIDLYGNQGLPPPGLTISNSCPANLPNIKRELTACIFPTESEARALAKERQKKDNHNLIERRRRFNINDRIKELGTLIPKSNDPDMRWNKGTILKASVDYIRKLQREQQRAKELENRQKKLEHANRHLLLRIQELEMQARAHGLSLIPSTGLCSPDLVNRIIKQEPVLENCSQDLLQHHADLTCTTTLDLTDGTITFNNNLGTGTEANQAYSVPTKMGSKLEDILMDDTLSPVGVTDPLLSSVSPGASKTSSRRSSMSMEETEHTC
GPR151 ag = human GPR151 activation; AID 1508602; actives 1% (n = 650,000); activation, % at 11.2 µM; PathHunter beta-arrestin GPR151 cells, luminescence; in the data active = activation above about 4.9%
TEAD-YAP block = TEAD-YAP interaction inhibition; HEK-TIYL cells, TEAD-Gal4/YAP UAS-luciferase luminescence; inhibition, % at 9.12 µM; actives 1.4% (n = 640,000); AID 1259422; in the data active = inhibition above about 32%
Each line names hits and unclear results; the compound was inactive in the other large screens.

Cc1nnc(SCc2cnc(-c3ccc(C(C)C)cc3)s2)n1C	TEAD-YAP block 58
O=c1[nH]c(=O)n(-c2ccccc2)c(O)c1C=Nc1ccccc1[N+](=O)[O-]	none
Cc1cc(Br)ccc1N1C(N)=C(C#N)C(c2ccc(F)cc2)C2=C1CC(C)(C)CC2=O (stereo unspecified)	none
O=C(N/N=C\c1ccc([N+](=O)[O-])s1)c1cncc(Br)c1	TEAD-YAP block 65
CCOc1cc(/C=C2/C(=O)NN(c3ccc(C)c(C)c3)C2=O)ccc1O	none
O=C1[C@@H]2CCCN2C(=O)[C@H]2CN(Cc3ccccc3Cl)CCN12	TEAD-YAP block 37
Clc1ccc(-c2cnc3ccc(NCc4ccc5c(c4)OCO5)nn23)cc1	none
O=C(c1ccccc1)N1CCN(CCCc2ccccc2)CC1	none
CCc1ccc(-c2nc(CSCC(=O)N3CCN(c4ccccn4)CC3)c(C)o2)cc1	TEAD-YAP block 35
CN(Cc1ccc(F)cc1)c1ccc(OCC(=O)N2CC[C@@H](O)C2)nn1	none
CCOc1ccc(C(=O)NNC(=O)CC(c2ccccc2)c2ccccc2)cc1	none
NNc1ccc2nnc(C(F)(F)C(F)(F)C(F)(F)F)n2n1	FBW7 activator 1.9
O=S(=O)(c1ccc(Cl)cc1)N1CCN(Cc2ccc(O)c3ncccc23)CC1	TEAD-YAP block 66
COc1ccc(-n2nc(C(=O)NCC(=O)Nc3cc(OC)c(OC)c(OC)c3)c3ccccc3c2=O)cc1Cl	TEAD-YAP block 50
Cc1nc2sccn2c1CN1CCc2ccc(NC(=O)C3CCCO3)cc2C1 (stereo unspecified)	TEAD-YAP block 37
COc1ccc(C(=O)N/N=C(\C)CC(=O)Nc2ccccc2Br)cc1OC	TEAD-YAP block 41
COc1ccc(OCC(O)Cn2c3ccccc3c3ccccc32)cc1 (stereo unspecified)	TEAD-YAP block 45.2
NC(C(=O)Nc1ccc(-c2ncnc3[nH]ccc23)cc1)c1ccc(Cl)cc1 (stereo unspecified)	TEAD-YAP block 57
CCOC(=O)NC(=C(Cl)Cl)c1ccc(Cl)cc1	none
Cc1ccc(C(=O)C2=NN(c3ccccc3)C(=O)C2(O)C(C#N)C#N)cc1 (stereo unspecified)	none
COc1cccc(C(=O)Nc2cccc(OC(=O)c3cc(S(=O)(=O)N4CCCCC4)ccc3Cl)c2)c1	TEAD-YAP block 47
C1CCN(CC2COC3(CCCC3)O2)C1 (stereo unspecified)	none
CC(=O)Oc1ccc(/C=C/c2ccc3cccc(OC(C)=O)c3n2)cc1[N+](=O)[O-]	none
O=c1[nH]c(N2CCOCC2)nc2c1CCN(Cc1ccccc1)C2	FBW7 activator 2.7
COC(=O)CCCCCNC(=O)COc1ccc(Cl)cc1Cl	TEAD-YAP block 69
O=C1CCCN1CCCNc1nc(N2CCc3ccccc3C2)nc2c1ncn2-c1ccccc1	none
Cc1nn2c(N)c(-c3ccc(Cl)cc3)cnc2c1-c1ccccc1	none
NCCC(=O)NC(c1ccc(Cl)cc1)c1nc2ccc(-c3cn[nH]c3)cc2c(=O)[nH]1 (stereo unspecified)	none
COCCOc1ccc(C(F)(F)F)cc1NC(=O)CN1C(=O)NC2(CCSC2)C1=O (stereo unspecified)	none
COc1ccc(CNc2ccc3ncc(-c4ccncc4)n3n2)cc1	TEAD-YAP block 66
CC(C)(C)c1ccc(C(=O)NCCOc2ccccc2Cl)cc1	TEAD-YAP block 66.3
c1cn(-c2ccc(Nc3nccc(Nc4ccc(N5CCOCC5)cc4)n3)cc2)cn1	TEAD-YAP block 50
O=c1[nH]c2ncc(-c3cccc4ccccc34)nc2n1C1CCOCC1	none
O=C(CNCC1CCCCC1)NCc1ccc2c(c1)OCO2	none
Cc1ccc(-c2cc(C(=O)NN)[nH]n2)c(C)c1	TEAD-YAP block 43
CCCC1=C(C(=O)OCC)C(c2ccccc2[N+](=O)[O-])n2ncnc2N1 (stereo unspecified)	none
COC(=O)c1ccc(Cl)cc1NC(=O)C1COc2ccccc2O1 (stereo unspecified)	none
COc1cccc(C(=O)C[n+]2cc(-c3ccc(F)cc3)n(C)c2N)c1	TEAD-YAP block 85
Nc1ccc(Nc2nc(-c3ccc(O)c(O)c3)cs2)cc1	MITF primary 98
CCC(=O)N1CCCc2ccc(NC(=O)NCc3cccc4ccccc34)cc21	FBW7 activator 14.4
O=C1c2ccccc2-c2onc3c(N4CCCCC4)cc(N4CCOCC4)c1c23	MITF primary 62
CCOC(=O)c1sc(NC(=O)c2cccc([N+](=O)[O-])c2C)c(C(=O)OCC)c1C	none
O=[N+]([O-])c1nn(-c2cccc(Cl)c2)n(O)c1=NCCCO	none
